Calls of active or inactive are those of the source. Rule for the calls: active = hit-call score of the fitted dose curve at least 0.9, where 1 is the maximum; inactive = score below 0.9.
Assays:
[1] = read-out: Interleukin-6 (IL6), IL6 (gene 3569); experiment: BSK_CASM3C_IL6: BioMAP Diversity Plus: CASM3C Assay for Interleukin-6 (IL6) Biomarker Activity for (AID 2283040); details: primary human coronary artery smooth muscle cells; actives raise or lower the signal
[2] = read-out: Tissue plasminogen activator (tPA), PLAT (gene 5327); experiment: BSK_BE3C_tPA: BioMAP Diversity Plus: BE3C Assay for Tissue plasminogen activator (tPA) Biomarker Activity (AID 2283041); details: primary human bronchial epithelial cells; actives raise or lower the signal;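 note: tPA level quantified by ELISA one day after compound addition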
How it was run: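 Using human lung primary bronchial epithelial cells, tPA was measured by ELISA 24 h after dosing; data fitted relative to DMSO.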

[3] = read-out: Interleukin-8 (IL8), CXCL8 (gene 3576); experiment: BSK_CASM3C_IL8: BioMAP Diversity Plus: CASM3C Assay for Interleukin-8 (IL8) Biomarker Activity (AID 2283042); details: primary human coronary artery smooth muscle cells; actives raise or lower the signal;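 note: IL-8 protein level quantified by ELISA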
[4] = read-out: Human Leukocyte Antigen - DR isotype (HLADR), HLA-DRA (gene 3122); experiment: BSK_CASM3C_HLADR: BioMAP Diversity Plus: CASM3C Assay for Human Leukocyte Antigen - DR isotype (HLADR) Biomarker Activity (AID 2283043); details: primary human coronary artery smooth muscle cells; actives raise or lower the signal;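 note: cell-surface HLA-DR protein level quantified by ELISA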
[5] = read-out: Macrophage colony-stimulating factor (MCSF), CSF1 (gene 1435); experiment: BSK_CASM3C_MCSF: BioMAP Diversity Plus: CASM3C Assay for Macrophage colony-stimulating factor (MCSF) Biomarker Activity (AID 2283044); details: primary human coronary artery smooth muscle cells; actives raise or lower the signal;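 note: M-CSF protein amount quantified by ELISA after 24 h exposure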
[6] = read-out: Low-density lipoprotein receptor (LDLR), LDLR (gene 3949); experiment: BSK_CASM3C_LDLR: BioMAP Diversity Plus: CASM3C Assay for Low-density lipoprotein receptor (LDLR) Biomarker Activity (AID 2283045); details: primary human coronary artery smooth muscle cells; actives raise or lower the signal;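 note: LDLR protein level on the cell surface quantified by ELISA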
[7] = read-out: Monocyte Chemoattractant Protein-1 (MCP1), CCL2 (gene 6347); experiment: BSK_CASM3C_MCP1: BioMAP Diversity Plus: CASM3C Assay for Monocyte Chemoattractant Protein-1 (MCP1) Biomarker Activity (AID 2283046); details: primary human coronary artery smooth muscle cells; actives raise or lower the signal;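 note: MCP-1 level quantified by ELISA 24 h after dosing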
[8] = BSK_CASM3C_Proliferation: Cell Proliferation Assessment in the BioMAP Diversity Plus: CASM3C Assay (AID 2283047); details: primary human coronary artery smooth muscle cells;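 note: sulforhodamine B total protein stain as relative cell number at 560 nm; sub-confluent cells exposed 48 h before staining; fitted both ways against DMSO so gain or loss of cell number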
[9] = read-out: Monokine induced gamma interferon (MIG), CXCL9 (gene 4283); experiment: BSK_CASM3C_MIG: BioMAP Diversity Plus: CASM3C Assay for Monokine induced gamma interferon (MIG) Biomarker Activity (AID 2283048); details: primary human coronary artery smooth muscle cells; actives raise or lower the signal;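 note: MIG protein level measured by ELISA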
[10] = read-out: serum amyloid A (SAA), SAA1 (gene 6288); experiment: BSK_CASM3C_SAA: BioMAP Diversity Plus: CASM3C Assay for serum amyloid A (SAA) Biomarker Activity (AID 2283049); details: primary human coronary artery smooth muscle cells; actives raise or lower the signal;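 note: SAA protein level quantified by ELISA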
[11] = BSK_CASM3C_SRB: Viability Assessment in the BioMAP Diversity Plus: CASM3C Assay (AID 2283050); details: primary human coronary artery smooth muscle cells;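 note: total protein by SRB staining as cytotoxicity measure in parallel cultures; cells exposed to compound for 24 h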
[12] = read-out: Thrombomodulin, THBD (gene 7056); experiment: BSK_CASM3C_Thrombomodulin: BioMAP Diversity Plus: CASM3C Assay for Thrombomodulin Biomarker Activity (AID 2283051); details: primary human coronary artery smooth muscle cells; actives raise or lower the signal;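 note: thrombomodulin protein level measured by ELISA 24 h after dosing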
[13] = read-out: Tissue Factor, F3 (gene 2152); experiment: BSK_CASM3C_TissueFactor: BioMAP Diversity Plus: CASM3C Assay for Tissue Factor Biomarker Activity (AID 2283052); details: primary human coronary artery smooth muscle cells; actives raise or lower the signal;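 note: cell surface tissue factor protein level read by ELISA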
[14] = read-out: Interferon-gamma inducible Protein 10 (IP10), CXCL10 (gene 3627); experiment: BSK_hDFCGF_IP10: BioMAP Diversity Plus: hDFCGF Assay for Interferon-gamma inducible Protein 10 (IP10) Biomarker Activity (AID 2283053); details: primary human foreskin fibroblasts; actives raise or lower the signal
How it was run: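 Chemical-treated human skin fibroblasts (primary) were sampled at 24 h for IP-10 by ELISA. Both increases and decreases relative to DMSO were scored.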

[15] = read-out: Urokinase-type plasminogen activator receptor (uPAR), PLAUR (gene 5329); experiment: BSK_CASM3C_uPAR: BioMAP Diversity Plus: CASM3C Assay for Urokinase-type plasminogen activator receptor (uPAR) Biomarker Activity (AID 2283054); details: primary human coronary artery smooth muscle cells; actives raise or lower the signal;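 note: cell-surface uPAR protein level quantified by ELISA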
[16] = read-out: Vascular cell adhesion molecule 1 (VCAM1), VCAM1 (gene 7412); experiment: BSK_CASM3C_VCAM1: BioMAP Diversity Plus: CASM3C Assay for Vascular cell adhesion molecule 1 (VCAM1) Biomarker Activity (AID 2283055); details: primary human coronary artery smooth muscle cells; actives raise or lower the signal;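 note: VCAM-1 protein level quantified by ELISA on the cells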
[17] = read-out: Collagen III, COL3A1 (gene 1281); experiment: BSK_hDFCGF_CollagenIII: BioMAP Diversity Plus: hDFCGF Assay for Collagen III Biomarker Activity (AID 2283056); details: primary human foreskin fibroblasts; actives raise or lower the signal
How it was run: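 Cells: human foreskin fibroblasts, primary. Dosing followed by 24 h incubation, then ELISA for collagen III. Both increases and decreases scored relative to DMSO.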

[18] = read-out: Epidermal growth factor receptor (EGFR), EGFR (gene 1956); experiment: BSK_hDFCGF_EGFR: BioMAP Diversity Plus: hDFCGF Assay for Epidermal growth factor receptor (EGFR) Biomarker Activity (AID 2283057); details: primary human foreskin fibroblasts; actives raise or lower the signal
How it was run: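 Cell-based multiplexed assay in primary human foreskin fibroblasts. EGFR is read by ELISA 24 h after treatment and compared with DMSO controls.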

[19] = read-out: Interleukin-8 (IL8), CXCL8 (gene 3576); experiment: BSK_hDFCGF_IL8: BioMAP Diversity Plus: hDFCGF Assay for Interleukin-8 (IL8) Biomarker Activity (AID 2283058); details: primary human foreskin fibroblasts; actives raise or lower the signal
How it was run: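 IL-8 levels from compound-treated primary human fibroblasts were read by ELISA at 24 h, with DMSO serving as baseline for bidirectional fitting.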

[20] = BSK_hDFCGF_Proliferation: Cell Proliferation Assessment in the BioMAP Diversity Plus: hDFCGF Assay (AID 2283059); details: primary human foreskin fibroblasts;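 note: curves fitted for both rise and fall of signal versus DMSO baseline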
How it was run: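 Primary human foreskin fibroblasts, sub-confluent; […]; 10% TCA fix, 0.1% SRB stain, A560 total protein. Gain/loss fitted bidirectionally vs DMSO control.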

Which outcome [1] does the source give for `CCCCCCCCCCCC(C)=O` here?
Its outcome is “inactive”.

What about the outcome [2] of the same compound?
The outcome was “inactive”.

What about the outcome [3] of the same compound?
Its outcome is “inactive”.

What about the outcome [4] of the same compound?
Its outcome is “inactive”.

And the AC50 [5]?
Its AC50 is 35.9 µM (active).

And the outcome [6]?
The outcome was “inactive”.

And the AC50 [7]?
Its AC50 is 36.8 µM (active).

What about the AC50 [8] of the same compound?
The AC50 was 20 µM (active).

What about the outcome [9] of the same compound?
The outcome was “inactive”.

And the outcome [10]?
The outcome was “inactive”.

What about the AC50 [11] of the same compound?
Its AC50 is 20 µM (active).

What about the outcome [12] of the same compound?
Its outcome is “inactive”.

What about the AC50 [13] of the same compound?
Its AC50 is 0.82 µM (active).

And the outcome [14]?
The outcome was “inactive”.

What about the AC50 [15] of the same compound?
The AC50 was 20 µM (active).

And the outcome [16]?
Its outcome is “inactive”.

What about the outcome [17] of the same compound?
The outcome was “inactive”.

And the outcome [18]?
Its outcome is “inactive”.

What about the outcome [19] of the same compound?
Its outcome is “inactive”.

What about the AC50 [20] of the same compound?
The AC50 was 24.6 µM (active).

For `Cc1c(O)cccc1O`, which outcome [1] is on record?
Its outcome is “inactive”.

What about the outcome [2] of the same compound?
The outcome was “inactive”.

And the outcome [3]?
Its outcome is “inactive”.

What about the outcome [4] of the same compound?
Its outcome is “inactive”.

What about the outcome [5] of the same compound?
The outcome was “inactive”.

And the outcome [6]?
The outcome was “inactive”.

And the outcome [7]?
Its outcome is “inactive”.

And the outcome [8]?
Its outcome is “inactive”.

And the outcome [9]?
The outcome was “inactive”.

What about the outcome [10] of the same compound?
Its outcome is “inactive”.

And the outcome [11]?
Its outcome is “inactive”.

And the outcome [12]?
Its outcome is “inactive”.

What about the outcome [13] of the same compound?
The outcome was “inactive”.

And the outcome [14]?
Its outcome is “inactive”.

And the outcome [15]?
Its outcome is “inactive”.

What about the outcome [16] of the same compound?
Its outcome is “inactive”.

And the outcome [17]?
Its outcome is “inactive”.

What about the outcome [18] of the same compound?
Its outcome is “inactive”.

And the outcome [20]?
The outcome was “inactive”.

With `CCCC(C)C(=O)OCC` (stereo unspecified) as the compound, how does the outcome [1] read?
The outcome was “inactive”.

And the outcome [2]?
The outcome was “inactive”.

What about the outcome [3] of the same compound?
Its outcome is “inactive”.

And the outcome [4]?
The outcome was “inactive”.

And the outcome [5]?
Its outcome is “inactive”.

And the outcome [6]?
Its outcome is “inactive”.

And the outcome [7]?
The outcome was “inactive”.

What about the outcome [8] of the same compound?
The outcome was “inactive”.

What about the outcome [9] of the same compound?
The outcome was “inactive”.

What about the outcome [10] of the same compound?
The outcome was “inactive”.

What about the outcome [11] of the same compound?
The outcome was “inactive”.

And the outcome [12]?
Its outcome is “inactive”.

And the outcome [13]?
The outcome was “inactive”.

And the outcome [14]?
Its outcome is “inactive”.

What about the outcome [15] of the same compound?
The outcome was “inactive”.

And the outcome [16]?
Its outcome is “inactive”.

What about the outcome [17] of the same compound?
The outcome was “inactive”.

And the outcome [18]?
The outcome was “inactive”.

And the outcome [19]?
The outcome was “inactive”.

And the outcome [20]?
Its outcome is “inactive”.

With `CCCCCC1=CCCC1=O` as the compound, how does the outcome [1] read?
The outcome was “inactive”.

What about the outcome [2] of the same compound?
Its outcome is “inactive”.

And the outcome [3]?
Its outcome is “inactive”.

And the outcome [4]?
The outcome was “inactive”.

What about the outcome [5] of the same compound?
The outcome was “inactive”.

And the outcome [6]?
Its outcome is “inactive”.

And the outcome [7]?
The outcome was “inactive”.

And the outcome [8]?
The outcome was “inactive”.

And the outcome [9]?
Its outcome is “inactive”.

And the outcome [10]?
The outcome was “inactive”.

What about the outcome [11] of the same compound?
The outcome was “inactive”.

What about the outcome [12] of the same compound?
Its outcome is “inactive”.

And the outcome [13]?
The outcome was “inactive”.

What about the outcome [14] of the same compound?
The outcome was “inactive”.

And the outcome [15]?
Its outcome is “inactive”.

What about the outcome [16] of the same compound?
The outcome was “inactive”.

What about the outcome [17] of the same compound?
The outcome was “inactive”.

What about the outcome [18] of the same compound?
The outcome was “inactive”.

And the outcome [19]?
Its outcome is “inactive”.

What does the source list for `O=C(Oc1ccccc1)c1ccccc1C(=O)Oc1ccccc1`?
outcome [1]: inactive; outcome [2]: inactive; outcome [3]: inactive; outcome [4]: inactive; outcome [5]: inactive; outcome [6]: inactive; outcome [7]: inactive; outcome [8]: inactive; outcome [9]: inactive; outcome [10]: inactive; outcome [11]: inactive; outcome [12]: inactive; outcome [13]: inactive; outcome [14]: inactive; outcome [15]: inactive; outcome [16]: inactive; AC50 [17]: 11.5 µM (active); outcome [18]: inactive; AC50 [20]: 24 µM (active)

Which outcome [1] does the source give for `CCOC(=O)/C=C\C(=O)OCC` here?
The outcome was “inactive”.

And the outcome [2]?
Its outcome is “inactive”.

And the outcome [3]?
The outcome was “inactive”.

What about the outcome [4] of the same compound?
The outcome was “inactive”.

And the outcome [5]?
The outcome was “inactive”.

What about the outcome [6] of the same compound?
Its outcome is “inactive”.

And the outcome [7]?
The outcome was “inactive”.

What about the outcome [8] of the same compound?
The outcome was “inactive”.

What about the outcome [9] of the same compound?
The outcome was “inactive”.

And the outcome [10]?
Its outcome is “inactive”.

And the outcome [11]?
The outcome was “inactive”.

And the outcome [12]?
The outcome was “inactive”.

What about the outcome [13] of the same compound?
The outcome was “inactive”.

And the outcome [14]?
The outcome was “inactive”.

And the outcome [15]?
Its outcome is “inactive”.

And the outcome [16]?
Its outcome is “inactive”.

What about the outcome [17] of the same compound?
The outcome was “inactive”.

What about the outcome [18] of the same compound?
Its outcome is “inactive”.

And the outcome [19]?
The outcome was “inactive”.
